Assay results reported in paper PMC4336329 (PLoS ONE, 2015).
The campaign covered roughly 310,000 compounds. About 14,000 (4.5%) showed an effect of 50% or more. Effects have a minus sign here. Many of the other results were omitted from the sample, so strong results are more common in it than they were.

These compounds were tested against human ether-à-go-go-related gene (hERG) potassium channel (human, UniProt Q12809) (assay: primary screen, population patch clamp on CHO cells stably expressing hERG; higher = less effect of the substance).
Sequence of human ether-à-go-go-related gene (hERG) potassium channel (Q12809 whole entry, looked up): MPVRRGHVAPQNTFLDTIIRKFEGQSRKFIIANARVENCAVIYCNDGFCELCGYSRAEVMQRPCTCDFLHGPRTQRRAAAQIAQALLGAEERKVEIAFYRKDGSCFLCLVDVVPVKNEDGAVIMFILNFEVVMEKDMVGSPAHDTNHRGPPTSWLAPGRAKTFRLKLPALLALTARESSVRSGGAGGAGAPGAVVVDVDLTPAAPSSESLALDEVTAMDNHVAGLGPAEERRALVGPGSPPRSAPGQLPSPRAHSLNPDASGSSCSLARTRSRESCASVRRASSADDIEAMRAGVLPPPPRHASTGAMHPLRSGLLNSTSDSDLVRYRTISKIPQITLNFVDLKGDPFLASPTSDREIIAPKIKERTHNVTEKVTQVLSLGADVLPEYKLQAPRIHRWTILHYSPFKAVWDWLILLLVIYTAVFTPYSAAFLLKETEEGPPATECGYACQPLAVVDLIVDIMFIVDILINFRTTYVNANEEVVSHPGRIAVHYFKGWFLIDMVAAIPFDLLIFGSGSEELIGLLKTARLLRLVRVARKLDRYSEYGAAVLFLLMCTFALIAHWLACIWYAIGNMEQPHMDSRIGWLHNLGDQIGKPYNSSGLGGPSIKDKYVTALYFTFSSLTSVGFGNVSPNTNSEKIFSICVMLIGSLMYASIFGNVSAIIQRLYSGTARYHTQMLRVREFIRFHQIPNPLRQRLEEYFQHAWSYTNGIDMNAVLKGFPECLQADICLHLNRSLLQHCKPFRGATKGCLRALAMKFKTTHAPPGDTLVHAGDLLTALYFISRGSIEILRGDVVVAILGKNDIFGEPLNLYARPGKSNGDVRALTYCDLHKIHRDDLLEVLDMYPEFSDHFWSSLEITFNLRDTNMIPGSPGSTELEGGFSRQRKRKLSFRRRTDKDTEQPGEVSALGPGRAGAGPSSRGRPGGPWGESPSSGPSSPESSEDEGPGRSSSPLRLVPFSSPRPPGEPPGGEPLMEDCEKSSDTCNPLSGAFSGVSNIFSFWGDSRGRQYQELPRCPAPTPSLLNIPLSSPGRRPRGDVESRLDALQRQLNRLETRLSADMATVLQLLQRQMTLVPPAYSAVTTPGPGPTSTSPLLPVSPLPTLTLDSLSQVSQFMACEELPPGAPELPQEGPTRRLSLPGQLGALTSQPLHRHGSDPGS
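Further: peak tail current of the secondary pulse compared with the same well before compound.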

Structure (SMILES)	hERG current change (%, negative = inhibition) at 10uM [%]
O=C(NCc1ccccc1)C1Cc2ccccc2CN1C(=O)c1ccco1 (centres unmarked)	-12.2
CCN(CC1COc2ccccc2O1)C(=S)NC1CC2CCC1C2 (centres unmarked)	1.34
CCOC(=O)C1CCN(C(=O)COC(=O)Cc2ccc(Cl)cc2)CC1	-22.7
COC(=O)C1=C(C)NC(C)=C(C(=O)OC)C1c1ccccn1	5.81
Cc1ccccc1CN1CCC(n2nccc2NC(=O)c2cccnc2)CC1	-14.6
CCOC(=O)N1CCC2(CC1)C(C#N)=C(N)OC1=C2C(=O)CCC1	-0.515
Clc1ccc(-c2csc(Nc3cccnc3)n2)cc1	13.5
CCC1CCCCN1C(=O)CSc1nnc(CNC(=O)COc2ccc(Cl)cc2)o1 (centres unmarked)	-32.5
O=C(COC(=O)C1CC(=O)N(Cc2ccccc2)C1)Nc1ccc(Cl)cc1F (centres unmarked)	48
CC(=O)Nc1ccc(S(=O)(=O)NCCC(=O)Nc2ccc(C)c(F)c2)cc1	-0.433
Cc1ccc(Cn2nnnc2CN2CCC(O)(c3ccc(F)cc3)CC2)cc1	-7.64
CCc1sc(C(=O)N2CCN(CC(=O)Nc3cccc(F)c3)CC2)cc1C	-65
CCN1CC(CN(C)Cc2nc(-c3ccc(Cl)cc3)no2)CC1=O (centres unmarked)	-59.1
O=C(NC1CCC(O)CC1)c1ccc(-c2ccc([N+](=O)[O-])cc2)o1 (centres unmarked)	-76.2
CC(C)c1ccc(NC(=O)c2ccc(NS(C)(=O)=O)cc2)cc1	3.29
CC1CCC(NC(=O)COC(=O)c2ccco2)CC1 (centres unmarked)	7.07
Cc1ccc(OCCNC(=O)CNC(=O)c2ccccc2Cl)cc1	-3.58
COc1ccc(NC(=O)N(Cc2ccc(C)cc2)Cc2cccnc2)c(OC)c1	-10.6
O=C(NC1CCCCC1)C(c1ccccc1)N1CCOCC1 (centres unmarked)	9.63
COc1ccc(Cl)cc1NC(=O)COc1cccc(-n2cnnn2)c1	10.3
O=C(c1ccc([N+](=O)[O-])cc1)N1CCSC1c1ccccc1 (centres unmarked)	-39.3
O=C(COC(=O)C1CC2C=CC1C2)Nc1cccc(S(=O)(=O)N2CCCCCC2)c1 (centres unmarked)	-23.2

Structure (SMILES)	hERG current change (%, negative = inhibition) at 10uM [%]
CC(C)NS(=O)(=O)c1ccc(NC(=O)NC2CCCCC2)cc1	1.79
Cc1cccc(C)c1OCc1cc(C(=O)N2CCC(c3ccccc3)CC2)no1	-1.95
c1csc(C2Nc3cccc4cccc(c34)N2)c1	-17.2
O=C(CSc1ccc2nnc(-c3ccccn3)n2n1)Nc1cccc(F)c1	-40.6
COc1ccc(Cl)cc1NC(=O)CN1CCN(S(=O)(=O)c2ccc(F)cc2)CC1	-43.8
O=C(CN(Cc1ccccc1)S(=O)(=O)c1ccc(Br)cc1)NCc1ccco1	-51.6
O=C(/C=C/c1cccs1)Nc1nccs1	15.8
COc1ccc(NC(=S)Nc2ccc3cn[nH]c3c2)cc1	-11.9
CC(=O)O[C@@H]1[C@H](OC(=O)CC(C)C)c2c(ccc3ccc(=O)oc23)OC1(C)C	-67.2
CCOc1ccc(NS(=O)(=O)c2ccc(C(=O)N3CCCCC3)cc2)cc1	-9.46
COc1ccc(C(=O)N/C(=C\c2ccccc2)C(=O)NCCCn2ccnc2)cc1	-55.8
COc1ccc(NC(=O)CN2CCCN(S(=O)(=O)c3ccc(F)cc3)CC2)cc1	-36.5
CCCCc1c(C)nc2c(OC)cccc2c1SCC(=O)O	12.3
O=C(/C=C/c1c(F)cccc1Cl)c1ccc(O)cc1	1.1
C=CCNc1sc(C(=O)C(C)(C)C)c(N)c1C#N	5.11
NC(=O)CSc1nc2cc([N+](=O)[O-])ccc2n1-c1cccc(C(F)(F)F)c1	-69.9
O=C(CN1C(=O)C2CCCCC2C1=O)N1CCN(c2ccc(F)cc2)CC1 (centres unmarked)	-12.2
Cn1c(SCC(=O)Nc2ccccc2F)nnc1-c1cccs1	-24.2
CCOCCCNC(=S)N(CCN(CC)CC)Cc1cc2cc3c(cc2[nH]c1=O)OCCO3	7.75
C=CCNC(=O)c1cn(CC)c2cc(N3CCN(C(=O)c4ccco4)CC3)c(F)cc2c1=O	-63.6
COC(=O)c1cc(NC(=O)c2cccnc2)cc(C(=O)OC)c1	11
CC[N+]12CCC(CC1)C(=C(c1ccccc1)c1ccccc1)C2.[Br-]	-73.6

Structure (SMILES)	hERG current change (%, negative = inhibition) at 10uM [%]
CCCCN(C(=O)CN1CC(C)OC(C)C1)c1c(N)n(CC(C)C)c(=O)[nH]c1=O (centres unmarked)	9.06
CCN(CC)CCOC(=O)c1ccc(NC(=S)NC(=O)/C=C/c2ccco2)cc1	-0.561
O=C(c1ccco1)N1CCN(S(=O)(=O)c2cccc([N+](=O)[O-])c2)CC1	-20.7
Cc1ccc(SCCN2CCN(CCc3ccccc3)CCC2=O)cc1	-69.6
Cc1noc(C)c1C(=O)Nc1nc(-c2cccs2)cs1	-56.9
CCOCCn1c(=O)c2c(nc3n2CCCN3CCc2ccccc2)n(C)c1=O	-22.8
CC(C)(C)CC(C)(C)NCC(=O)Nc1c2c(nc3ccccc13)CCC2.O=C(O)C(=O)O	-3.35
O=C(Nc1ccc2c(c1)OCCO2)c1ccc(S(=O)(=O)N2CCCCC2)cc1	4.38
COc1ccccc1N1CCN(C(=O)c2cc(=O)c3cc(C)cc(C)c3o2)CC1	-27.3
O=C1NC2(CCc3ccccc32)C(=O)N1CCOc1ccc(Cl)cc1 (centres unmarked)	-29.8
CC(=O)CCc1ccc(Oc2nc(-c3cccnc3)nc3ccccc23)cc1	5.75
COC(=O)c1[nH]c2ccc(C)cc2c1NC(=O)CN1CCN(c2ccc(F)cc2)CC1	-1.02
CCN(CC)CCN(Cc1cc2cccc(C)c2[nH]c1=O)C(=S)Nc1ccccc1	-66.2
Cl.N#Cc1cccc(C(c2nnnn2Cc2ccccc2)N2CCCC2)c1 (centres unmarked)	-22.7
COc1cccc(CN2CCN(C3CCOCC3)CC2CCO)c1 (centres unmarked)	0.171
CCOC(=O)C1CCCNC1=O (centres unmarked)	14.8
CCOc1ccccc1NC(=O)C1CCCN1C(=O)c1cccs1 (centres unmarked)	7.83
CCC(COC)NCc1cn(-c2ccc(F)cc2F)nc1-c1ccccc1C (centres unmarked)	-18
CCOC(=O)c1c(NC(=O)CSc2nnc(C)s2)sc2c1CCC(C)C2 (centres unmarked)	21.5
O=C(CCc1nnc(C2CCCCC2)o1)N1CCCCC1CCn1cccn1 (centres unmarked)	3.65
CC1(C)C2CCC(C2)C1(C)NC(=O)C[N+](C)(C)C.[Cl-] (centres unmarked)	12.6
Cc1cccc(OCC(=O)Nc2ccc3c(c2)nc(CCN2CCC(C)CC2)n3C)c1	-68.7

Structure (SMILES)	hERG current change (%, negative = inhibition) at 10uM [%]
C/C(Cn1nc([N+](=O)[O-])cc1C)=N\NC(=O)COc1c(Cl)cc(Cl)cc1Cl	-68
N#C/C(=N\Nc1ccccc1[N+](=O)[O-])C(=N)N1CCCCC1	33.8
Cc1ccc2nc(/N=C(\N)NC(=O)NC3CCCCC3)nc(C)c2c1	-76.4
CN(C)CCNC(=O)c1cc2sc3ccccc3c2s1.Cl	-31.5
O=C(NCCCN1CCOCC1)c1cccc(S(=O)(=O)N2CCOCC2)c1	8.97
O=C(C1=C[C@H](c2ccc(C(F)(F)F)cc2)C[C@H](OCCCCO)O1)N1CCOCC1	-23.7
CS(=O)(=O)c1ccc(-n2c(=O)n(Cc3ccccc3)c(=O)c3[nH]cnc32)cc1	-45.7
COCCN(CCOC)C(=O)C1CCN(c2ccc(S(=O)(=O)N3CCOCC3)cc2[N+](=O)[O-])CC1	-35.5
CCn1c(SCC(=O)Nc2nnc(C)s2)nnc1-c1ccco1	-5.98
CC(C(=O)N(C)C1CCCCC1)N1CCC(C(N)=O)CC1 (centres unmarked)	25
COc1ccccc1OCCC(=O)OCC(=O)Nc1cc(S(=O)(=O)N(C)C)ccc1Cl	-6.26
CC1CCCN(C(=O)CN2C(=O)C(C)Oc3ccccc32)C1 (centres unmarked)	8.2
Cc1ccc2c(Cl)cc(Cl)c(OCC(=O)NCCc3ccccn3)c2n1	-42.7
COc1cccc(C(=O)N/N=C/c2ccc(OC3CSC3)cc2)c1	5.4
Cc1ccc(-c2nnc(NC3CCCCC3)c3ccccc23)cc1S(=O)(=O)N1CCN(C)CC1	-54.6
COC(=O)c1nc(N)sc1-c1ccc(OC)cc1	10.3
CCOC(=O)CNC(=S)N(CCCN1CCN(C)CC1)Cc1cccs1	-43.5
O=C(/C=C/c1ccco1)N1CCC(Cc2ccccc2)CC1	4.42
COC(=O)c1ccc(OCCn2cnc3ccccc3c2=O)cc1	-11.2
CCOC(=O)C(C)Sc1nnc(Cc2cc(=O)[nH]c(=O)[nH]2)n1-c1ccc(Cl)cc1 (centres unmarked)	2.15
